Results from the supplement of paper PMC8728848.
This excerpt belongs to a sample that is enriched for the strongest signals.

Key:
Test in all cases: glycan array binding signal (z-score within array); higher = stronger binding
Conditions in all cases: glycan notation: IUPAC condensed, linker removed
[1] = target: Fuc(a1-2)Gal(b1-3)GalNAc(b1-3)Gal(a1-4)Gal(b1-4)Glc
Method in brief: (§1)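 Glycan array data were curated from 3228 arrays in the Consortium for Functional Glycomics database and kept only where the protein sequence was available. Glycan names were converted to IUPAC-condensed notation, and columns mapping to the same glycan were averaged. The binding signal is a within-array Z-score, averaged across arrays of the same protein sequence at different concentrations or buffers and across linkers. Negative Z-scores can be read as non-binding.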

[2] = target: Fuc(a1-2)Gal(b1-4)GlcNAc(b1-2)Man
Method in brief: as §1

[3] = target: Fuc(a1-2)Gal(b1-4)GlcNAc(b1-3)[Fuc(a1-2)Gal(b1-4)GlcNAc(b1-6)]GalNAc
Method in brief: as §1

[4] = target: Fuc(a1-2)Gal(b1-4)[Fuc(a1-3)]GlcNAc(b1-3)Gal(b1-4)[Fuc(a1-3)]GlcNAc(b1-3)Gal(b1-4)[Fuc(a1-3)]GlcNAc
Method in brief: as §1

[5] = target: Fuc(a1-2)[Gal(a1-3)]Gal(b1-3)GalNAc
Method in brief: as §1

[6] = target: Fuc(a1-2)[Gal(a1-3)]Gal(b1-3)GlcNAc(b1-3)GalNAc
Method in brief: as §1

[7] = target: Fuc(a1-2)[Gal(a1-3)]Gal(b1-4)GlcNAc(b1-3)[Fuc(a1-2)[Gal(a1-3)]Gal(b1-4)GlcNAc(b1-6)]GalNAc
Method in brief: as §1

[8] = target: Fuc(a1-2)[Gal(a1-3)]Gal(b1-4)GlcNAc(b1-6)GalNAc
Method in brief: as §1

[9] = target: Fuc(a1-2)[GalNAc(a1-3)]Gal(b1-3)GalNAc(a1-3)[Fuc(a1-2)]Gal(b1-4)GlcNAc
Method in brief: as §1

[10] = target: Fuc(a1-2)[GalNAc(a1-3)]Gal(b1-4)[Fuc(a1-3)]GlcNAc(b1-3)GalNAc
Method in brief: as §1

Fuc(a1-4)GlcNAc = target: Fuc(a1-4)GlcNAc
Method in brief: as §1

[11] = target: Gal(a1-3)Gal(b1-3)GlcNAc(b1-6)GalNAc
Method in brief: as §1

[12] = target: Gal(a1-3)Gal(b1-4)GlcNAc(b1-2)Man(a1-3)[Gal(a1-3)Gal(b1-4)GlcNAc(b1-2)Man(a1-6)]Man(b1-4)GlcNAc(b1-4)GlcNAc
Method in brief: as §1

Gal(b1-2)Gal = target: Gal(b1-2)Gal
Method in brief: as §1

[13] = target: Gal(b1-3)GalNAc(b1-4)Gal(b1-4)Glc
Method in brief: as §1

Gal(b1-3)GlcNAc(b1-2)Man = target: Gal(b1-3)GlcNAc(b1-2)Man
Method in brief: as §1

[14] = target: Gal(b1-3)GlcNAc(b1-3)Gal(b1-4)GlcNAc(b1-3)Gal(b1-4)GlcNAc(b1-2)[Gal(b1-3)GlcNAc(b1-3)Gal(b1-4)GlcNAc(b1-3)Gal(b1-4)GlcNAc(b1-6)]Man(a1-6)[Gal(b1-3)GlcNAc(b1-3)Gal(b1-4)GlcNAc(b1-3)Gal(b1-4)GlcNAc(b1-2)Man(a1-3)]Man(b1-4)GlcNAc(b1-4)[Fuc(a1-6)]GlcNAc
Method in brief: as §1

[15] = target: Gal(b1-3)GlcNAc(b1-3)Gal(b1-4)GlcNAc(b1-6)[Gal(b1-3)GlcNAc(b1-3)]Gal(b1-4)Glc
Method in brief: as §1

[16] = target: Gal(b1-3)[Fuc(a1-4)]GlcNAc
Method in brief: as §1

[17] = target: Gal(b1-4)GlcNAc(b1-2)Man(a1-3)[Gal(b1-4)GlcNAc(b1-2)Man(a1-6)][Gal(b1-4)GlcNAc(b1-4)]Man(b1-4)GlcNAc(b1-4)[Fuc(a1-6)]GlcNAc
Method in brief: as §1

[18] = target: Gal(b1-4)GlcNAc(b1-2)Man(a1-3)[GlcNAc(b1-4)][Gal(b1-4)GlcNAc(b1-2)Man(a1-6)]Man(b1-4)GlcNAc(b1-4)GlcNAc
Method in brief: as §1

[19] = target: Gal(b1-4)GlcNAc(b1-2)Man(a1-6)[GlcNAc(b1-2)Man(a1-3)]Man(b1-4)GlcNAc(b1-4)GlcNAc
Method in brief: as §1

[20] = target: Gal(b1-4)GlcNAc(b1-2)Man(a1-6)[Man(a1-3)]Man(b1-4)GlcNAc(b1-4)GlcNAc
Method in brief: as §1

[21] = target: Gal(b1-4)GlcNAc(b1-2)[Gal(b1-4)GlcNAc(b1-6)]Man(a1-6)[Gal(b1-4)GlcNAc(b1-2)Man(a1-3)]Man(b1-4)GlcNAc(b1-4)[Fuc(a1-6)]GlcNAc
Method in brief: as §1

[22] = target: Gal(b1-4)GlcNAc(b1-3)Gal(b1-4)GlcNAc(b1-2)[Gal(b1-4)GlcNAc(b1-3)Gal(b1-4)GlcNAc(b1-6)]Man(a1-6)[Gal(b1-4)GlcNAc(b1-3)Gal(b1-4)GlcNAc(b1-2)Man(a1-3)]Man(b1-4)GlcNAc(b1-4)GlcNAc
Method in brief: as §1

[23] = target: Gal(b1-4)GlcNAc(b1-3)Gal(b1-4)GlcNAc(b1-3)Gal(b1-4)GlcNAc(b1-3)Gal(b1-4)GlcNAc(b1-2)Man(a1-3)[Gal(b1-4)GlcNAc(b1-3)Gal(b1-4)GlcNAc(b1-3)Gal(b1-4)GlcNAc(b1-3)Gal(b1-4)GlcNAc(b1-2)Man(a1-6)]Man(b1-4)GlcNAc(b1-4)[Fuc(a1-6)]GlcNAc
Method in brief: as §1

[24] = target: Gal(b1-4)GlcNAc(b1-3)Gal(b1-4)GlcNAc(b1-3)Gal(b1-4)GlcNAc(b1-3)Gal(b1-4)GlcNAc(b1-3)Gal(b1-4)GlcNAc(b1-2)Man(a1-3)[Gal(b1-4)GlcNAc(b1-3)Gal(b1-4)GlcNAc(b1-3)Gal(b1-4)GlcNAc(b1-3)Gal(b1-4)GlcNAc(b1-3)Gal(b1-4)GlcNAc(b1-2)Man(a1-6)]Man(b1-4)GlcNAc(b1-4)GlcNAc
Method in brief: as §1

[25] = target: Gal(b1-4)GlcNAc(b1-3)Gal(b1-4)GlcNAc(b1-3)[Gal(b1-4)GlcNAc(b1-3)Gal(b1-4)GlcNAc(b1-6)]GalNAc
Method in brief: as §1

[26] = target: Gal(b1-4)GlcNAc(b1-3)[Gal(b1-4)GlcNAc(b1-6)]Gal(b1-4)GlcNAc
Method in brief: as §1

GalNAc(a1-3)Gal = target: GalNAc(a1-3)Gal
Method in brief: as §1

GalNAc(b1-4)GlcNAc = target: GalNAc(b1-4)GlcNAc
Method in brief: as §1

[27] = target: Glc(a1-4)Glc(a1-4)Glc(a1-4)Glc
Method in brief: as §1

[28] = target: GlcNAc(b1-2)[GlcNAc(b1-4)]Man(a1-3)[GlcNAc(b1-4)][GlcNAc(b1-2)[GlcNAc(b1-6)]Man(a1-6)]Man(b1-4)GlcNAc(b1-4)[Fuc(a1-6)]GlcNAc
Method in brief: as §1

[29] = target: GlcNAc(b1-3)Gal(b1-4)GlcNAc
Method in brief: as §1

[30] = target: GlcNAc(b1-3)Gal(b1-4)GlcNAc(b1-3)Gal(b1-4)GlcNAc(b1-3)Gal(b1-4)GlcNAc(b1-2)[GlcNAc(b1-3)Gal(b1-4)GlcNAc(b1-3)Gal(b1-4)GlcNAc(b1-3)Gal(b1-4)GlcNAc(b1-6)]Man(a1-6)[GlcNAc(b1-3)Gal(b1-4)GlcNAc(b1-3)Gal(b1-4)GlcNAc(b1-3)Gal(b1-4)GlcNAc(b1-2)Man(a1-3)]Man(b1-4)GlcNAc(b1-4)[Fuc(a1-6)]GlcNAc
Method in brief: as §1

[31] = target: GlcNAc(b1-3)[GlcNAc(b1-6)]Gal(b1-4)GlcNAc
Method in brief: as §1

[32] = target: Man(a1-2)Man(a1-2)Man(a1-3)Man
Method in brief: as §1

[33] = target: Man(a1-2)Man(a1-3)[Man(a1-6)]Man(a1-6)[Man(a1-2)Man(a1-3)]Man(b1-4)GlcNAc(b1-4)GlcNAc
Method in brief: as §1

Man(a1-6)Man = target: Man(a1-6)Man
Method in brief: as §1

[34] = target: Neu5Ac(a2-3)Gal(b1-3)GalNAc(b1-4)[Neu5Ac(a2-3)]Gal(b1-4)Glc
Method in brief: as §1

[35] = target: Neu5Ac(a2-3)Gal(b1-3)[Fuc(a1-4)]GlcNAc(b1-3)Gal(b1-3)[Fuc(a1-4)]GlcNAc
Method in brief: as §1

Neu5Ac(a2-3)Gal(b1-4)Glc = target: Neu5Ac(a2-3)Gal(b1-4)Glc
Method in brief: as §1

[36] = target: Neu5Ac(a2-3)[GalNAc(b1-4)]Gal(b1-4)GlcNAc
Method in brief: as §1

Neu5Ac(a2-6)Gal(b1-4)Glc = target: Neu5Ac(a2-6)Gal(b1-4)Glc
Method in brief: as §1

[37] = target: Neu5Ac(a2-6)Gal(b1-4)GlcNAc(b1-2)Man(a1-3)[Neu5Ac(a2-6)Gal(b1-4)GlcNAc(b1-2)Man(a1-6)]Man(b1-4)GlcNAc(b1-4)[Fuc(a1-6)]GlcNAc
Method in brief: as §1

[38] = target: Neu5Ac(a2-6)GlcNAc(b1-4)GlcNAc(b1-4)GlcNAc
Method in brief: as §1

[39] = target: Neu5Ac(a2-8)Neu5Ac(a2-8)Neu5Ac(a2-3)Gal(b1-4)Glc
Method in brief: as §1

B1: Na-CTL-1 (Necator americanus) (protein)
chain: MQRSFLLLLVVLAGAWAVNTTIPLKLMGGFTPMKYQCVGRVSDIWADVLFLIESSDMITKSGFRQVIAFITATTKKMTIGQDEKQTRVGFITYGEEAKLIYDLDHWRSTEKLSDLVQKIPYVKSSGTNIAAAIALANKVFNSPTHRPNVPKVMVIVANGLKKGSQNPIPVATAFKDFGGIIITIEYTQYDNIQVPILKKIASEGYNIRSNDEDFSVRTLTNMLLQANCFCPDHYVPFRVNNPEFGCFVTAKIPSMWRDAAEMCRAVEEGKLVKVENEEKAAFIMKLVGPKKEAWIGLRYYGNKFQWTDGTKLNADDFNLWPEDIKELNGPHCVSMYQDQKDKKYYWRAGKCLEDMRYVCEVQPCSASNYCSEPVFMYRQKHRALLPAPPPPPN
[1]
  glycan array binding signal (z-score): -0.262
[2]
  glycan array binding signal (z-score): 0.123
[3]
  glycan array binding signal (z-score): -0.753
[4]
  glycan array binding signal (z-score): -0.334
[5]
  glycan array binding signal (z-score): -0.176
[6]
  glycan array binding signal (z-score): -0.06
[7]
  glycan array binding signal (z-score): 2.8
[8]
  glycan array binding signal (z-score): -0.539
[9]
  glycan array binding signal (z-score): -0.489
[10]
  glycan array binding signal (z-score): 14.8
Fuc(a1-4)GlcNAc
  glycan array binding signal (z-score): 13.6
[11]
  glycan array binding signal (z-score): -0.267
[12]
  glycan array binding signal (z-score): 0.692
Gal(b1-2)Gal
  glycan array binding signal (z-score): -0.582
[13]
  glycan array binding signal (z-score): -0.243
Gal(b1-3)GlcNAc(b1-2)Man
  glycan array binding signal (z-score): -0.258
[14]
  glycan array binding signal (z-score): 1.66
[15]
  glycan array binding signal (z-score): -0.326
[16]
  glycan array binding signal (z-score): -0.259
[17]
  glycan array binding signal (z-score): -0.149
[18]
  glycan array binding signal (z-score): 0.121
[19]
  glycan array binding signal (z-score): -0.602
[20]
  glycan array binding signal (z-score): 3.16
[21]
  glycan array binding signal (z-score): 0.921
[22]
  glycan array binding signal (z-score): 2.03
[23]
  glycan array binding signal (z-score): 2.87
[24]
  glycan array binding signal (z-score): 0.78
[25]
  glycan array binding signal (z-score): -0.05
[26]
  glycan array binding signal (z-score): -0.557
GalNAc(a1-3)Gal
  glycan array binding signal (z-score): -0.696
GalNAc(b1-4)GlcNAc
  glycan array binding signal (z-score): 1.86
[27]
  glycan array binding signal (z-score): -0.045
[28]
  glycan array binding signal (z-score): -0.111
[29]
  glycan array binding signal (z-score): -0.383
[30]
  glycan array binding signal (z-score): 1.69
[31]
  glycan array binding signal (z-score): -0.476
[32]
  glycan array binding signal (z-score): 0.039
[33]
  glycan array binding signal (z-score): 0.06
Man(a1-6)Man
  glycan array binding signal (z-score): -0.528
[34]
  glycan array binding signal (z-score): 0.065
[35]
  glycan array binding signal (z-score): -0.347
Neu5Ac(a2-3)Gal(b1-4)Glc
  glycan array binding signal (z-score): 2.35
[36]
  glycan array binding signal (z-score): -0.222
Neu5Ac(a2-6)Gal(b1-4)Glc
  glycan array binding signal (z-score): -0.543
[37]
  glycan array binding signal (z-score): 0.041
[38]
  glycan array binding signal (z-score): 1.95
[39]
  glycan array binding signal (z-score): -0.34
